Assay results published in PubChem BioAssay (NCATS).
Results filed as inconclusive are left out. A number with no mark means an inactive call. The source made the active and inactive calls. Calls come from the whole dose curve; tested in HEK293 reporter line.

assay: qHTS for Inhibitors of the Functional Ribonucleoprotein Complex (vRNP) of Lassa (LASV) Arenavirus: LASV Primary Screen - GLuc reporter signal (AID 1347082); details: LASV minigenome vRNP, Gaussia luciferase reporter; series mostly up to 57.5 µM; activity change, negative = inhibition: at the top concentration; note: nearly all actives have a fitted effect of over 60% in size
% is set by controls: 0 for no effect and ±100 for the full control effect; potency is the fitted concentration of half-maximal effect.

Compound | activity change, negative = inhibition [%] | Potency
C[C@@H](O[C@H]1OCCN(Cc2n[nH]c(=O)[nH]2)[C@@H]1c1ccc(F)cc1)c1cc(C(F)(F)F)cc(C(F)(F)F)c1 | -5.35 | –
CN(C)CCN(C)C(=O)c1ccc(NC(=O)Nc2ccc(-c3nc(N4CCOCC4)c4ccn(CC(F)(F)F)c4n3)cc2)cc1 | – | 0.0485 µM (active)
CCN(CC)CCc1nc(-c2ccccc2)no1 | -5.48 | –
NCCCC(N)(C(=O)O)C(F)F (stereo not drawn) | – | inactive
[O-][n+]1cccc(/C(Cl)=N/OC[C@@H](O)CN2CCCCC2)c1 | -7.35 | –
NC(=O)c1ccc(I)c([N+](=O)[O-])c1 | 17.9 | –
CC(C)(C)c1cc(C(=O)O)c(NC(=O)Nc2ccc3[nH]ncc3c2)s1 | -5.11 | –
OCCCc1ccccc1 | – | inactive
